Measured values reported in PubChem BioAssay AID489043 (National Center for Advancing Translational Sciences (NCATS), 2010).
Inconclusive results are not listed. Calls of active or inactive are those of the source. The call rests on the fitted dose curve; in most records, active means well fitted activation curve with a large enough effect; inconclusive means small, poorly fitted or top-dose-only effect; inactive means flat fitted curve, though single readings scatter.

The compounds below were run against Relaxin receptor 2 (Homo sapiens) (UniProt Q8WXD0) (assay: qHTS Assay for Agonists of the Relaxin Receptor RXFP1: RXFP2 Hit Validation). Conditions: HEK293 RXFP2 cAMP TR-FRET, 30 min; series mostly up to 115 µM; activation: at the top concentration.
Method in brief: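 Concentration-response EC50s (Hill equation) come from a cAMP TR-FRET assay in HEK293 RXFP2 cells, compound for 30 min at 37C with PDE4 inhibitor.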
Further: nearly all actives have a fitted effect of over 65% in size.
Potency means the concentration at half of the fitted maximal effect.
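Wherever activation is given: 0% = buffer only basal cAMP and 100% = 29 nM porcine relaxin.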

Relaxin receptor 2 (Homo sapiens), sequence (Q8WXD0 whole entry, looked up): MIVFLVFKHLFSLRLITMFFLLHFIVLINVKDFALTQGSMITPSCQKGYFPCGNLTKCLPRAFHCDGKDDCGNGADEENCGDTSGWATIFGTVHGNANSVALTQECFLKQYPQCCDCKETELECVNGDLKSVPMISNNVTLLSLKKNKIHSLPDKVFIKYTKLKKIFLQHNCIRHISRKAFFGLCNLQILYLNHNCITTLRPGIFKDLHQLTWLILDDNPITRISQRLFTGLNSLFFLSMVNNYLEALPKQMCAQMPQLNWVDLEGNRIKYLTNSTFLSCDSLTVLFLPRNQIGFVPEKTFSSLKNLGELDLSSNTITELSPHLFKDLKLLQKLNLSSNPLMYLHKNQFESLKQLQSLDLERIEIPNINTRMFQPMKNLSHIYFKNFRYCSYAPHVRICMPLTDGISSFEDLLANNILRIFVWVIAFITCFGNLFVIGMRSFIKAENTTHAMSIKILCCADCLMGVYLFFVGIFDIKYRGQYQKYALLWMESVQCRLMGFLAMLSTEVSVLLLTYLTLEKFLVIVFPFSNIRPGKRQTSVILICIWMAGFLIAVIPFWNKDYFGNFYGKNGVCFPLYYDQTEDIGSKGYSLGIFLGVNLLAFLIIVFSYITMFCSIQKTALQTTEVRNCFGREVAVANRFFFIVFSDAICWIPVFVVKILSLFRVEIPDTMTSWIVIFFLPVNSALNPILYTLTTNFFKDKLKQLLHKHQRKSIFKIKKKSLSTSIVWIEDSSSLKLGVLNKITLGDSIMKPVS

Potency, active:
CCOC(=O)C1CCN(C(=O)c2cc3c(=O)n4ccccc4nc3s2)CC1 48.9 µM
Cc1cc(C)nc(/N=C(\N)Nc2ccc(S(=O)(=O)Nc3nccc(C)n3)cc2)n1 34.6 µM
CC(C)Oc1ccc(S(=O)(=O)N2CCOCC2)cc1NC(=O)c1cc([N+](=O)[O-])ccc1N1CCOCC1 29.8 µM
COc1ccc(C(=O)Nc2ccc(Cl)cc2C(=O)NCc2ccco2)cc1 42.1 µM
O=[N+]([O-])c1cccc(CSc2nnc3ccccn23)c1 34.6 µM
Cc1nnc(Nc2ccc(S(N)(=O)=O)cc2)c2ccccc12 34.6 µM
COc1ccc(NC(=O)CCCc2nnc3n(C)c(=O)c4sccc4n23)cc1 34.6 µM
Cc1nc2scc(C)n2c(=O)c1S(=O)(=O)N1CCN(c2ccccn2)CC1 30.9 µM
Cn1c(=O)c2c(ncn2CC(=O)N/N=C/c2cn[nH]c2-c2ccc(F)cc2)n(C)c1=O 21.8 µM
CCN(CC)S(=O)(=O)c1ccc2c(c1)nc(SCc1nc3ccsc3c(=O)[nH]1)n2CC 0.275 µM
COc1ccc(Cl)cc1-c1n[nH]c(=S)o1 4.88 µM
Cc1ccnc(NS(=O)(=O)c2ccc(N3C(=O)c4ccccc4C3=O)cc2)n1 18.8 µM
Cc1noc(NS(=O)(=O)c2ccc(N3Cc4ccccc4C3=O)cc2)c1C 11.9 µM
COC(=O)c1cc(CN2C(=O)c3ccccc3C2=O)c(O)c([N+](=O)[O-])c1 38.9 µM
CCCN(CCC)S(=O)(=O)c1cc(CN2C(=O)c3cccnc3C2=O)ccc1OC 24.5 µM
Cc1cc(C)nc(NS(=O)(=O)c2ccc(N3C(=O)c4ccccc4C3=O)cc2)n1 29.8 µM
Cc1ccc2[nH]c3c(=S)nc[nH]c3c2c1 6.9 µM
CCOc1ccc2cc(C#N)c(SCC(=O)NC(C)CC)nc2c1 (stereo not drawn) 6.15 µM

activation, inactive:
O=C(Nc1ccccc1C(=O)Nc1ccccc1)c1ccco1 -8.2% [at 125 µM]
O=C(Nc1ccccc1C(=O)NCCN1CCOCC1)c1ccco1 4.33% [at 125 µM]
Nc1nnc(CC(=O)N/N=C/c2ccc(-c3ccc(Cl)cc3Cl)o2)s1 7.15%
Cc1cc(C)n(C(=O)CCCn2cc([N+](=O)[O-])cn2)n1 26.7%
CN(C)CCCn1c(SCC(=O)Nc2nc(-c3cccc(Br)c3)cs2)nc2ccccc2c1=O -4.88%
COc1ccc(CNC(=O)CN2C(=O)NC(C)(c3cccc(Br)c3)C2=O)cc1 (stereo not drawn) 0.421%
O=C(O)CNC(=O)c1ccccc1NC(=O)c1ccco1 8.14% [at 125 µM]
CCOC(=O)CNC(=O)CSc1ccc2nnc(-c3cccnc3)n2n1 -13.2%
Cc1ccc2cc(CN(C(=O)c3cccs3)c3ccccc3)c(=O)[nH]c2c1 5.18%
CC(=O)Nc1ccc(NC(=O)CSc2ccc3nnc(-c4ccccn4)n3n2)cc1 27% [at 44.7 µM]
Nc1cc2ccncc2c2ccccc12 4.43%
O=C(O)c1ccc(N=C2NC(=O)C(CO)(CO)S2)cc1 2.73% [at 44.7 µM]
O=C(Nc1ccccc1C(=O)N1CCN(c2ccccc2)CC1)c1ccco1 -2.96% [at 125 µM]
CC(=O)CCCCn1c(=O)c2c(ncn2C)n(C)c1=O 25.5%
Cc1ccc(-c2ccc3nnc(SCC(=O)NCC4CCCO4)n3n2)cc1 (stereo not drawn) -9.14%
